Compound activity (PubChem BioAssay)
Most compounds without a hit are left out; they make up all but 21% or so of the library.
DRD3 agonist: agonists of human D3 dopamine receptor. D3R DiscoveRx beta-arrestin cells, luminescence, 90 min. max activation, %. actives 0.58% (n = 410,000). AID 652048; in the data active means max activation above about 30%; further: 0% is about no effect
Target sequence (P35462 whole entry, looked up): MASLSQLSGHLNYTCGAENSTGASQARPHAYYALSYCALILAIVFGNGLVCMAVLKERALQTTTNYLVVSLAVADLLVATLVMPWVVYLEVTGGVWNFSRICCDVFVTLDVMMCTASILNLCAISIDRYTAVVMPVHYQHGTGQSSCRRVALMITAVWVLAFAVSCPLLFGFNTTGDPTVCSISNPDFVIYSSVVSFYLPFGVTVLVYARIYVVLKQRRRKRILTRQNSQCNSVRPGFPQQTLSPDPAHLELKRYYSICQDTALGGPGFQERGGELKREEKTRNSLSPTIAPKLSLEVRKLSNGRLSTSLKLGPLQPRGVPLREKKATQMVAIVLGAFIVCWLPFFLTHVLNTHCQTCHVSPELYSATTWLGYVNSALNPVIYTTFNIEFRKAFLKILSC
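Cells at 1500/well, incubated overnight, then treated with pinned compounds (dopamine as control) for 90 min at 37 degrees C. DiscoveRx reagent added for 30 - 60 minutes at room temperature; luminescence read.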
DT40 TDP1 CPT: DT40-hTDP1 cell growth loss with CPT | chicken DT40 Tdp1-/-;hTDP1 cells + 20 nM CPT, ATP luminescence, 48 h | Potency, µM (titrated, usually from 46.2 µM), for inactives: at the top dose activity change, negative = growth inhibition, most hits filed as inhibitors | actives 12% (n = 420,000) | AID 686979; further: potency means the concentration at half of the fitted maximal effect; on the % scale 0 is the no-effect control and ±100 the full control effect; nearly all actives have a fitted effect of over 55% in size
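Chicken DT40 Tdp1-/- cells complemented with human TDP1, 400 cells/well, exposed to compounds plus 20 nM camptothecin for at least 48 h at 37 C; viability read as ATP content by CellTiter-Glo luminescence.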
IL1B secr inh: blocks inflammasome-driven IL-1 beta release; THP-1 LPS/ATP IL-1B secretion, AlphaLISA, 16 h; hits give low values; activity change, % at 57.5 µM; actives 4.7% (n = 360,000); in the data active means activity change below about -50%; inconclusive means mostly about -30% to -49%; further: on the % scale 0 is the no-effect control and ±100 the full control effect
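THP-1 cells pretreated 1 hr with compounds (up to 57.5 uM final), then stimulated with LPS (250 ng/mL final) plus ATP (1.25 mM final); secreted IL-1B measured by AlphaLISA after 16 hr, decreased signal indicating inhibition.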
DRD3 antagonist: D3 dopamine receptor (human) antagonism. P35462. actives 2.5% (n = 360,000). max response, negative = inhibition, %. AID 652054. D3R cells, DiscoveRx beta-arrestin luminescence, antagonist mode; hits give low values; in the data active means max response below about -50%; inconclusive means no clear call, values can overlap the other calls; further: on the % scale 0 is the no-effect control and ±100 the full control effect
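Cells plated overnight at 1500 cells/well, then exposed to library compounds with dopamine controls for 90 minutes at 37 degrees C. DiscoveRx reagent added for 30–60 minutes at room temperature; luminescence read, quantitative HTS format.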
TDP1 cell noCPT: qHTS for Inhibitors of human tyrosyl-DNA phosphodiesterase 1 (TDP1): qHTS in cells in absence of CPT; DT40 Tdp1-/- hTDP1 cells, no CPT, ATP luminescence, 48 h; actives 15% (n = 420,000); AID 686978, 2013; Potency, µM (titrated, usually from 46.2 µM), for inactives: at the highest dose activity change, negative = growth inhibition, most hits filed as inhibitors; further: potency means the concentration at half of the fitted maximal effect; on the % scale 0 is the no-effect control and ±100 the full control effect; nearly all actives have a fitted effect of over 55% in size
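Seeded 400 DT40-hTDP1 cells/well (vehicle DMSO, no 20 nM CPT); pinned compounds; ≥48 hr at 37 °C; CellTiter-Glo luminescence as viability measure.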
ClpP mod: qHTS Assay for Activators of ClpP | ATP-dependent Clp protease proteolytic subunit (Bacillus subtilis (strain 168)), P80244 | AID 651965, 2013 | Potency, µM (titrated, usually from 57.5 µM), without a hit: at the highest dose activity change, negative = active | actives 1.9% (n = 340,000) | purified B. subtilis ClpP, FRET peptide cleavage, 20 min; active means well fitted falling curve with a large enough effect; inconclusive means small, poorly fitted or top-dose-only effect; inactive means no such curve, though single readings can be large or run the other way; further: potency means the concentration at half of the fitted maximal effect; the source files actives as falling curves though it sought activators and does not explain the sign; nearly all actives have a fitted effect of over 65% in size
Target sequence (P80244 whole entry, looked up): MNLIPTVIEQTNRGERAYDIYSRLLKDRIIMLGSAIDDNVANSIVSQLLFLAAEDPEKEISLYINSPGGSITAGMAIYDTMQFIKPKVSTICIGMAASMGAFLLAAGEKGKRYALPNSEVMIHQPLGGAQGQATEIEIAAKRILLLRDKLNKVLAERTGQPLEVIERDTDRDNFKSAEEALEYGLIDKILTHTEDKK
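Purified B. subtilis ClpP, 10 microg/mL final in Tris/HCl pH8 with KCl, BSA, glycerol and Tween-20, cleaved an Abz/nitrotyrosine-quenched decapeptide. Fluorescence (ex 320, em 430) was read at 0 and 20 min at room temperature. Delta was normalized to 5.8 microM ADEP and DMSO/no-enzyme controls.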
Numbers without * were called inactive; ? = inconclusive; / = not tested or not shown; [ ] = remark or other dose. Unless noted, the call rests on the fitted dose curve; in most records, active means well fitted inhibition curve with a large enough effect; inconclusive means small, poorly fitted or top-dose-only effect; inactive means flat fitted curve, though single readings scatter.

SMILES	DRD3 agonist	DT40 TDP1 CPT	IL1B secr inh	DRD3 antagonist	TDP1 cell noCPT	ClpP mod
CCn1c2ccccc2c2cc(NC(=O)c3ccco3)ccc21	-1	?	-52*	8	?	-4%
O=C(CSC1=Nc2ccccc2N=C(c2ccc(F)cc2)C1)NCc1ccccc1Cl	-1	23µM*	/	/	?	2%
CC(C)C[C@H](NC(=O)c1[nH]cnc1C(=O)N[C@@H](C)c1ccccc1)C(=O)OC(C)(C)C	-23	?	-4	?	?	3%
Cc1nc(Cl)nc(N(C)c2ccccc2)c1[N+](=O)[O-]	14	?	-82*	-18	?	/
Cc1ccccc1NC(=O)CSc1nc2ccccc2c2nc(CCn3cncc3C)nn12	1	0%	-13	14	-20%	?
CCN(CC)CCN(C)c1ccc(/C=C/c2ccnc3ccccc23)cc1	/	?	/	/	?	0%
CCc1nc(SCC(=O)c2c[nH]c3ccccc23)n[nH]1	3	8%	2	-5	-19%	/
O=C(Nc1ccc(F)cc1F)c1cc(-c2ccccc2O)no1	-11	-27%	/	/	-20%	-11%
COc1cc(OC)cc(C(=O)NCC2CCCN(C(=O)c3csc(C)n3)C2)c1 (stereo not drawn)	-13	-2%	6	-5	9%	-6%
O=C(C1CCN(S(=O)(=O)c2cccc3nsnc23)CC1)N1CCn2c1nc1ccccc12	-22	?	17	-101*	16µM*	0%
CCOC(=O)C1=C(C)C(c2cccc(Oc3ccccc3)c2)NC(=S)N1 (stereo not drawn)	2	?	-74*	7	?	/
Cc1cc(N2CCOCC2)nc2ccc(NC(=S)N3CCCCC3C)cc12 (stereo not drawn)	-8	?	-67*	17	?	/
NC(Cc1c[nH]c2ccccc12)C(=O)Nc1ccccc1 (stereo not drawn)	3	-17%	4	8	-30%	0%
CC(=O)OC[C@H]1O[C@@H](Sc2cccc3cccnc23)[C@H](OC(C)=O)[C@@H](OC(C)=O)[C@@H]1OC(C)=O	1	?	-2	13	?	14µM*
COc1ccc(NC(=O)CCN2CCC(C)CC2)cc1	-6	-5%	0	-76*	5%	-1%
OCC1OC(c2ccc(O)cc2O)C(O)C1O (stereo not drawn)	-6	-6%	69	-6	-4%	0%
COc1ccccc1NC(=O)Cc1ccsc1	-11	-12%	34	-5	-5%	-3%
COC(=O)c1cc(C#N)c(NCc2ccccc2)nc1C	-9	?	-6	-12	16µM*	32µM*
O=C1C=C(c2cccc(CO)c2)C[C@@H](c2ccc3c(c2)OCO3)C1	6	-30%	-1	-28	?	1%
CC(=O)c1c(-c2ccccc2)[nH]c2ccccc12	-4	13µM*	-7	-7	13µM*	-1%
Cc1c(CC(=O)NCCc2ccccc2)c(=O)oc2c(C)c3occ(C(C)(C)C)c3cc12	-15	16µM*	/	/	18µM*	32µM*
COc1cc(-c2cc(C(=O)NCc3ccc(S(N)(=O)=O)cc3)c3ccccc3n2)cc(OC)c1OC	2	?	-62*	12	?	/
O=C(Cc1nnc(NC(=O)c2ccccc2)s1)N/N=C/c1cccc(O)c1	-10	27%	0	-23	-3%	-1%
C[N+](C)(C)c1ccc(/C=N/Nc2nc(Cl)c(C#N)c(Cl)c2Cl)cc1	-12	?	7	-17	23µM*	-1%
CC(C)CN1CCC(=O)N([C@H](CO)c2ccccc2)CC1	0	-6%	10	51	7%	1%
SMILES	DRD3 agonist	DT40 TDP1 CPT	IL1B secr inh	DRD3 antagonist	TDP1 cell noCPT	ClpP mod
O=C(Nc1cccc(F)c1)C1CCCCC1	-7	-1%	14	-21	1%	2%
COc1ccc(OCCC(=O)OCC(=O)NCc2ccco2)cc1	3	21µM*	6	12	?	0%
Cc1ccc(S(=O)(=O)N2CCCCC2)cc1NC(=O)CNc1ccc(C(F)(F)F)cc1	-7	?	?	-10	?	/
Cc1ccccc1-c1noc(-c2ccc(N3CCN(C)CC3)c([N+](=O)[O-])c2)n1	-11	16µM*	/	/	13µM*	1%
Cc1cccc(NC(=O)CSc2nc3ccccc3nc2N2CCCC2)c1	18	?	?	25	?	-20%
CC1CCN(CCOc2cc(Cl)ccc2Cl)CC1	-5	-14%	12	?	-13%	0%
Cc1cccc(C(=O)Nc2ccccc2OCc2cc(=O)n3cc(C)ccc3n2)c1	7	?	/	/	?	-3%
O=C(CN1C(=O)CSc2ccc(S(=O)(=O)N3CCCC3)cc21)NCc1ccccc1Cl	-6	?	/	/	-27%	-11%
O=C(Nc1cccc(S(=O)(=O)N2CCCCC2)c1)c1ccc(Cl)nc1	2	21µM*	22	28	15µM*	0%
Clc1cccc(Cl)c1/C=C/c1ccn[nH]1	-5	18µM*	-2	1	10µM*	-4%
COc1ccc(C(=O)NN)cc1	1	7%	-2	4	-15%	/
COc1cc2nc(C#N)nc(N)c2cc1OC	/	?	/	/	20µM*	-1%
Cc1ccc(CN2CCN(Cc3cccc(-n4cccn4)c3)CC2CCO)cc1 (stereo not drawn)	-16	12µM*	-1	-53*	?	/
COc1cc(C=NCc2ccccc2)ccc1O	-11	-3%	8	-25	-20%	-1%
CCn1c(CNC(=O)c2ccc(OC)cc2)nnc1SCC(=O)Nc1cccc(C)c1	-13	18%	/	/	-6%	1%
O=C(CS(=O)(=O)c1ccc(Cl)cc1)Nc1nnc(-c2cccs2)o1	6	15%	40	11	11%	-13%
CCC(C(=O)OCC(=O)c1c(N)n(CC(C)C)c(=O)n(C)c1=O)c1ccccc1 (stereo not drawn)	4	21µM*	-12	11	23µM*	-1%
